Source: PubChem BioAssay (NCI)
Compounds without any hit were thinned out: in the full panel of roughly 79,000, 15% have a hit. Unmarked numbers belong to inactive results. Calls of active or inactive are those of the source. Rule as the data show it: active = growth inhibition above about 70%; inactive = the rest.

How the values were obtained:
[1] = NCI Yeast Anticancer Drug Screen. Data for the rad50 strain (AID 155);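 also: 0% = growth of vehicle-only cultures of the same strain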; conditions: S. cerevisiae rad50 strain growth inhibition, stronger effect = higher value
How it was run: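 Inhibition values express reduced yeast growth in compound-treated cultures relative to vehicle-treated controls.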

[2] = NCI Yeast Anticancer Drug Screen. Data for the mec2-1 strain (AID 157); conditions: S. cerevisiae mec2-1 strain, stronger effect = higher value
How it was run: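 Readout is yeast growth inhibition, normalised to vehicle-treated controls, in the mec2-1 strain exposed to compound.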

[3] = NCI Yeast Anticancer Drug Screen. Data for the sgs1 mgt1 strain (AID 161);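 also: 0% = growth of cultures given vehicle only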; conditions: S. cerevisiae sgs1 mgt1 strain, stronger effect = higher value
How it was run: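 This yeast growth screen uses a strain with defined DNA-repair lesions; compound-treated growth is compared with vehicle-treated growth.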

[4] = NCI Yeast Anticancer Drug Screen. Data for the cln2 rad14 strain (AID 165);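 also: 0% = growth equal to vehicle treated cultures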; conditions: S. cerevisiae cln2 rad14 strain, stronger effect = higher value
How it was run: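 Relative to vehicle controls, growth inhibition of compound-treated cln2 rad14 yeast was recorded.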

[5] = NCI Yeast Anticancer Drug Screen. Data for the bub3 strain (AID 167); conditions: S. cerevisiae bub3 mutant strain, stronger effect = higher value
How it was run: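 Steps: expose the mutant yeast strain to compound; grow alongside vehicle-treated cultures; measure growth; express inhibition against the vehicle cultures.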

[6] = NCI Yeast Anticancer Drug Screen. Data for the mlh1 rad18 strain (AID 175); conditions: S. cerevisiae mlh1 rad18 strain growth inhibition, stronger effect = higher value
How it was run: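 Test agents were incubated with a yeast strain of defined genotype (DNA damage repair defect). Inhibition of growth was derived by comparison with vehicle-exposed cultures.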

[7] = at 5.0 µM (retest, dose inferred, filed as 0.5)
[8] = at 50.0 µM (retest, dose inferred, filed as 5.0)

Row | Structure (SMILES) | growth inhibition [1, 7] | growth inhibition [1, 8] | growth inhibition ([1]; at 50.0 µM) | growth inhibition [2, 7] | growth inhibition [2, 8] | growth inhibition ([2]; at 50.0 µM) | growth inhibition [3, 7] | growth inhibition [3, 8] | growth inhibition ([3]; at 50.0 µM) | growth inhibition [4, 7] | growth inhibition [4, 8] | growth inhibition ([4]; at 50.0 µM) | growth inhibition [5, 7] | growth inhibition [5, 8] | growth inhibition ([5]; at 50.0 µM) | growth inhibition [6, 7] | growth inhibition [6, 8] | growth inhibition ([6]; at 50.0 µM)
1 | CC(=O)Nc1ccc(/S(=N\S(=O)(=O)c2ccc(C)cc2)c2ccc(NC(C)=O)cn2)cc1 (stereo not given) | 0% | 6% | 37% | -2% | 1% | 4.8% | 0% | 4% | 0.7% | -8% | 3% | 73.3% (active) | -3% | 0% | -1.75% | -2% | 7% | -15.1%
2 | Nc1nc(N)c2nc(CNc3ccc(C(=O)NC(CCC(=O)O)C(=O)O)cc3)cnc2n1 (stereo not given) | -4% | 30% | 64.8% | -3% | 91% (active) | 97.8% (active) | -2% | -19% | 34.5% | 5% | -47% | -48.9% | 0% | -47% | 74.8% (active) | -1% | -19% | 83.5% (active)
3 | O=C(OCC1OC(c2nn[nH]n2)C(OC(=O)c2ccccc2)C1OC(=O)c1ccccc1)c1ccccc1 (stereo not given) | 17% | 61% | 19% | 4% | 56% | 30.4% | 19% | 80% (active) | 43.8% | 25% | 70% (active) | 45.9% | 17% | 80% (active) | 66% | 36% | 66% | -33.6%
4 | NC(=Nc1cc2ccccc2c2ccccc12)/N=C(/N)Nc1cc2ccccc2c2ccccc12 | 99% (active) | 97% (active) | 60.6% | 100% (active) | 99% (active) | 56.2% | 99% (active) | 98% (active) | 51.1% | 99% (active) | 98% (active) | 50.8% | 99% (active) | 98% (active) | 60% | 99% (active) | 98% (active) | 51.7%
5 | O=C(N/C(=C\c1ccccc1Cl)c1nc2ccccc2s1)c1ccccc1 | 20% | 99% (active) | 99% (active) | 13% | 99% (active) | 99.2% (active) | 54% | 99% (active) | 99.2% (active) | 11% | 99% (active) | 99% (active) | 30% | 99% (active) | 98.8% (active) | 20% | 99% (active) | 99.1% (active)
6 | CC1SC(=S)N(c2ccc(Cl)cc2)C1=O (stereo not given) | 4% | 68% | 71% (active) | 0% | 31% | 80.7% (active) | 2% | 47% | 45.5% | 3% | 28% | -108% | -3% | 28% | 85.5% (active) | 3% | 69% | 71.8% (active)
7 | CCOc1ccc2c(c1)nc1ccccc1[n+]2CC | 2% | 22% | 20.3% | 7% | 33% | 48.6% | 2% | 27% | 41.4% | 2% | 9% | 56.4% | 6% | 36% | 24.3% | -4% | 20% | 44.2%
8 | N=C(N)c1ccc(N=Nc2cc(/C=C/c3ccccc3)ccc2O)cc1 | 24% | 98% (active) | 97.7% (active) | 2% | 99% (active) | 99% (active) | 24% | 98% (active) | 98.5% (active) | 3% | 98% (active) | 98.3% (active) | 2% | 98% (active) | 98% (active) | 7% | 98% (active) | 98.8% (active)
9 | Cc1cc2cc3c(c(C(=O)O)c2o1)C(=O)c1ccc2ccccc2c1C3 | 15% | 99% (active) | 98.2% (active) | 24% | 99% (active) | 99.5% (active) | 19% | 99% (active) | 99.5% (active) | 14% | 99% (active) | 99.2% (active) | 14% | 99% (active) | 99.6% (active) | 20% | 99% (active) | 99.4% (active)
10 | CN(CC(=O)O)c1ncc2c(n1)-c1ccccc1OC2 | 17% | 13% | 48.6% | 8% | 12% | 57.1% | 6% | 17% | -21% | 14% | 18% | -23.5% | 12% | 15% | -28.1% | 14% | 10% | -55.2%
